Results on one sequence are retold here after article PMC7862700, “An all-to-all approach to the identification of sequence-specific readers for epigenetic DNA modifications on cytosine”.

Common to all, as to assay: DAPPL (digital affinity profiling via proximity ligation, sequencing); 10 mM Tris-HCl pH 7.5, 50 mM NaCl, 1 mM DTT, 4% glycerol, room temperature, 30 min; GST-TFs on glutathione beads, 16-mer random dsDNA library, 0.1% formaldehyde crosslink after washing; high values mean tight binding
Conditions in all cases: protein: recombinant; tags: N-terminal GST; dsDNA, one strand shown

The target in one assay is T1, FLI1 (Homo sapiens, UniProt Q01543 1-452).
T1 sequence: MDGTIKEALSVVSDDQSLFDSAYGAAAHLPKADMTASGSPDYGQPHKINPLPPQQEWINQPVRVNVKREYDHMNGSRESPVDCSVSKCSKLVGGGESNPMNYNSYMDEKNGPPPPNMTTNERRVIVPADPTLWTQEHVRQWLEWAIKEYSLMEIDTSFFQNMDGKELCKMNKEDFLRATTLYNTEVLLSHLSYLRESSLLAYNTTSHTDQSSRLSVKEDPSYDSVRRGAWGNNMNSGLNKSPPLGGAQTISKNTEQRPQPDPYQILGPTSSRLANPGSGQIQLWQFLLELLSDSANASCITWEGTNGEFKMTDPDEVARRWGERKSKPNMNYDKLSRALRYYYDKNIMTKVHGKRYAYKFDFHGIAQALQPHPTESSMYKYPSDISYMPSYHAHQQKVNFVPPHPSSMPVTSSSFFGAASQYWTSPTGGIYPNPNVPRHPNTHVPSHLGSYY
In short, it runs like this:
(§1)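 Beads coated with glutathione captured GST-fused human transcription factors that had been expressed in yeast, and the factors were then given DNA barcodes and pooled with a tag-only sample. The pools were incubated with 200 nmole of a random double-stranded 16-mer DNA library in Tris/NaCl/DTT/glycerol buffer for 30 min at room temperature, washed, crosslinked with 0.1% formaldehyde and proximity-ligated with BsaI/T4 ligase at 37 °C for 1 h. PCR amplification and Illumina NextSeq500 sequencing came last. Binding signal is each hexamer's read frequency for a factor divided by its frequency for the tag-only sample.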

Another assay concerns the target T2, ELK1 (Homo sapiens, UniProt P19419 1-428).
T2 sequence: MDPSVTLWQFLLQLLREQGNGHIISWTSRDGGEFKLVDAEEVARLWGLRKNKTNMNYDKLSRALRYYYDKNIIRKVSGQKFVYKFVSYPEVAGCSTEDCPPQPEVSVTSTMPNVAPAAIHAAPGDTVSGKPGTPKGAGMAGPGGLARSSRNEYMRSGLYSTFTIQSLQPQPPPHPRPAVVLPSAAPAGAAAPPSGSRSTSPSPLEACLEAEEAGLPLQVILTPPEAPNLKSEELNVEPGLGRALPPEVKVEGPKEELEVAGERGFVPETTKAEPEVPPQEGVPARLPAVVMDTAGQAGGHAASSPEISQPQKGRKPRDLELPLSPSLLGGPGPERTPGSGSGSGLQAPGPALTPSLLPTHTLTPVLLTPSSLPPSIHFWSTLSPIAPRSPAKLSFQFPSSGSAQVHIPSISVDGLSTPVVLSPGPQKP
In short, it runs like this: as §1

The next assay deals with T3, GABPA (Homo sapiens, UniProt Q06546 1-454).
T3 sequence: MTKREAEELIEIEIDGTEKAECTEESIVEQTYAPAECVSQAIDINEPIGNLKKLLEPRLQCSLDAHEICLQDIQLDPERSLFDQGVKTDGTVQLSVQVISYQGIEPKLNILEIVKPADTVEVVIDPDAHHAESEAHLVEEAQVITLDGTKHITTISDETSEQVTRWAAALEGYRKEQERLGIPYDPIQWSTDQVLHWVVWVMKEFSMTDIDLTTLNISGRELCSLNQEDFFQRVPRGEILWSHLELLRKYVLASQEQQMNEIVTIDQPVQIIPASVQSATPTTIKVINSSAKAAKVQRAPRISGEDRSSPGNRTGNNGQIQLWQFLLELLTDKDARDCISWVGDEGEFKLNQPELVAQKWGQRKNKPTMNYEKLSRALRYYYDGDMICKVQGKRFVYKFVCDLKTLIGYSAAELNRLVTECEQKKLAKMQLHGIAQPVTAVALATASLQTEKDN
In short, it runs like this: as §1

A further assay addresses T4, ERG (Homo sapiens, UniProt P11308 1-479).
T4 sequence: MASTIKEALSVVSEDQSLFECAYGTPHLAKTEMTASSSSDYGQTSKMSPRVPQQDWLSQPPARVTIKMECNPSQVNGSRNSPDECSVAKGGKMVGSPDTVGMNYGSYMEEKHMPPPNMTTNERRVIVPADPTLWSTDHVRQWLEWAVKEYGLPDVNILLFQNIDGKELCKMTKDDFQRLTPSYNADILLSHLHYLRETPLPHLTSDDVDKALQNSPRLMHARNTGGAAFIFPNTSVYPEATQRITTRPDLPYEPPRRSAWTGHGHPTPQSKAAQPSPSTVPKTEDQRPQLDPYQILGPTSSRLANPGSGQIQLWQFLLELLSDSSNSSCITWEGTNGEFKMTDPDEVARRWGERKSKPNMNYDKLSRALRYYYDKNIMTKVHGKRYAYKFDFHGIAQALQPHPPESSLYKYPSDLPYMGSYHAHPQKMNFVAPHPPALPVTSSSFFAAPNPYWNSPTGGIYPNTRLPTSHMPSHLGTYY
In short, it runs like this:
as §1

The target in another assay is ELF1 (Homo sapiens, UniProt P32519 1-619). In short, it runs like this: as §1
In the next assay the target is T5, EHF (Homo sapiens, UniProt Q9NZC4 1-300).
T5 sequence: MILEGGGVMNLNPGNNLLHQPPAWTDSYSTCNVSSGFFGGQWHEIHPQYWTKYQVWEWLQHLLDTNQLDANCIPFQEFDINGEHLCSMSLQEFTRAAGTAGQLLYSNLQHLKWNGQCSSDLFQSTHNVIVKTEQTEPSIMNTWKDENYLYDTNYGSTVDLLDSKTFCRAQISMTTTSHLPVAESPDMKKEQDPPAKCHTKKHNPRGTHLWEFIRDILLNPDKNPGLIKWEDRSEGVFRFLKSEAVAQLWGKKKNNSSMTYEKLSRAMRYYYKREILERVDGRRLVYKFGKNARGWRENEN
In short, it runs like this: as §1

The target in the next assay is SPI1 (Homo sapiens, UniProt P17947 1-270). In short, it runs like this:
as §1

In a further assay the target is SPIB (Homo sapiens, UniProt Q01892 1-262). In short, it runs like this: as §1
Another assay addresses T6, ELK3 (Homo sapiens, UniProt P41970 1-407).
T6 sequence: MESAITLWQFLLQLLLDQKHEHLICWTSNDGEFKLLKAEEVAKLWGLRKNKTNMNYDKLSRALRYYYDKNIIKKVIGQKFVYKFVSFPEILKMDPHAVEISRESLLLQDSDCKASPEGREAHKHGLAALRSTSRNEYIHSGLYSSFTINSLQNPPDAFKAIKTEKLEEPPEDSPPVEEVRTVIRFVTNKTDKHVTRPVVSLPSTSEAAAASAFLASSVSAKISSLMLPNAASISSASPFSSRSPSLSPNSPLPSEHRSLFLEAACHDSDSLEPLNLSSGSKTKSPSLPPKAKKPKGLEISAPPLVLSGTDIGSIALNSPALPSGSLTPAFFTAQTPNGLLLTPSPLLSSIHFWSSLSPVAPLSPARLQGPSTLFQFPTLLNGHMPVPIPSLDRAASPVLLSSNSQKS
In short, it runs like this:
as §1

A further assay concerns the target T7, FEV (Homo sapiens, UniProt Q99581 1-238).
T7 sequence: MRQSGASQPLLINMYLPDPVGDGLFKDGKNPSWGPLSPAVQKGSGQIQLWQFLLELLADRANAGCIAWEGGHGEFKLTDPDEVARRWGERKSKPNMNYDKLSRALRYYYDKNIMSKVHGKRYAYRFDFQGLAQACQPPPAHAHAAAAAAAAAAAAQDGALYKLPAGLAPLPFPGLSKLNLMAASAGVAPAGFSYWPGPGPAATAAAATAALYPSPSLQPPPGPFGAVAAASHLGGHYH
In short, it runs like this:
as §1

Another assay concerns the target ETV5 (Homo sapiens, UniProt P41161 1-510). In short, it runs like this:
as §1

The next assay concerns the target ELF4 (Homo sapiens, UniProt Q99607 1-663). In short, it runs like this:
as §1

Another assay addresses ETV1 (Homo sapiens, UniProt P50549 1-477). In short, it runs like this: as §1
For the next assay, the target named is T8, ERF (Homo sapiens, UniProt P50548 1-548).
T8 sequence: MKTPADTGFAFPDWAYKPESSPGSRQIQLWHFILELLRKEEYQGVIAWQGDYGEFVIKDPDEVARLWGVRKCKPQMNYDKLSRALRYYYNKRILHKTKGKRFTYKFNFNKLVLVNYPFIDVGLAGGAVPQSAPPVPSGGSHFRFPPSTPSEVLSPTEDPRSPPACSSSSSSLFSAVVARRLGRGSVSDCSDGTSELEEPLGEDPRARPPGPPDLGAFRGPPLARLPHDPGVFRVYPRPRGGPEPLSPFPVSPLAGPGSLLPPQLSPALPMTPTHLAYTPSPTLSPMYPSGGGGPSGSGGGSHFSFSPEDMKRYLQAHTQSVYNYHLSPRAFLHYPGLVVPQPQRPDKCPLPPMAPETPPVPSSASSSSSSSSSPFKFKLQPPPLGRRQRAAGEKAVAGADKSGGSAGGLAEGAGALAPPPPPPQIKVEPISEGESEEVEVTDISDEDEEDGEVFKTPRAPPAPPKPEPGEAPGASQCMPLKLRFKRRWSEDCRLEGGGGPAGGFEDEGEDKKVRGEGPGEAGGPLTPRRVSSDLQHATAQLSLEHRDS
In short, it runs like this:
as §1

For another assay, the target named is T9, ETV3L (Homo sapiens, UniProt Q6ZN32 1-361).
T9 sequence: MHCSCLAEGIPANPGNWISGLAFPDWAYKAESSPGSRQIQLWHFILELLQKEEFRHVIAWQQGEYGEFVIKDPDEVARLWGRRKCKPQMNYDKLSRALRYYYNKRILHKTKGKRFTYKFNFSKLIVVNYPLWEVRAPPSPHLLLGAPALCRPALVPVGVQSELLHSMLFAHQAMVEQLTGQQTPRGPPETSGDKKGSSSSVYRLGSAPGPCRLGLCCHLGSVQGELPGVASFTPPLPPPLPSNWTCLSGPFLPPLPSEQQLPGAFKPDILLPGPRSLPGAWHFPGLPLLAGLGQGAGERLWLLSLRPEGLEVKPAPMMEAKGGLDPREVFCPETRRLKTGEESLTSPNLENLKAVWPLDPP
In short, it runs like this:
as §1

In the next assay the target is T10, ETS2 (Homo sapiens, UniProt P15036 1-469).
T10 sequence: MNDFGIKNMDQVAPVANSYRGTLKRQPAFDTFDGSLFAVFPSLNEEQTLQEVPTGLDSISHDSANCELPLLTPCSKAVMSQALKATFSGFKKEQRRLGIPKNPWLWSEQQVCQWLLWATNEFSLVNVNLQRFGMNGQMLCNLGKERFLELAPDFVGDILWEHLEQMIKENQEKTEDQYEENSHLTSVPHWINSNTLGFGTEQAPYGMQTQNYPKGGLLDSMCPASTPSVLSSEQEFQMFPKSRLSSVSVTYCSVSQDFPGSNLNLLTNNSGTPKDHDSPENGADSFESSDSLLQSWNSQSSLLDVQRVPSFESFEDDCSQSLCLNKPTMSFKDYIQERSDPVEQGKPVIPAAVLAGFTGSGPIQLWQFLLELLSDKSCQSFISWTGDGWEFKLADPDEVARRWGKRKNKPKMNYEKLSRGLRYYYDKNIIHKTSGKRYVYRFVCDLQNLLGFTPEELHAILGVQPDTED
In short, it runs like this:
as §1

The target of the next assay is T11, ELF5 (Homo sapiens, UniProt Q9UKW6-2 1-255).
T11 sequence: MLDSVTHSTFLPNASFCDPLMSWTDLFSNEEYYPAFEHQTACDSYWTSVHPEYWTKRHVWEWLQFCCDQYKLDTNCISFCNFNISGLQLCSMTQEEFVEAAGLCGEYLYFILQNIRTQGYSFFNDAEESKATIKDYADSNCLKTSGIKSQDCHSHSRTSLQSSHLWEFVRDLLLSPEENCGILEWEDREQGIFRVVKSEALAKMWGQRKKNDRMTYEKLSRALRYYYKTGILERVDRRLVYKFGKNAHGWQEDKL
In short, it runs like this:
as §1

Another assay addresses T12, ETV3 (Homo sapiens, UniProt P41162-2 1-143).
T12 sequence: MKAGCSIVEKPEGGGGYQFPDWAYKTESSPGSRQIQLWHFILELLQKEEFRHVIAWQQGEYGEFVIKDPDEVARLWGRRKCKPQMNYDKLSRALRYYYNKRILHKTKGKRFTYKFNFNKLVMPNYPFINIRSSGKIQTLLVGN
In short, it runs like this: as §1

In a further assay the target is ETV6 (Homo sapiens, UniProt P41212 1-452). In short, it runs like this:
as §1

Sequence of SPIB (Q01892 whole entry): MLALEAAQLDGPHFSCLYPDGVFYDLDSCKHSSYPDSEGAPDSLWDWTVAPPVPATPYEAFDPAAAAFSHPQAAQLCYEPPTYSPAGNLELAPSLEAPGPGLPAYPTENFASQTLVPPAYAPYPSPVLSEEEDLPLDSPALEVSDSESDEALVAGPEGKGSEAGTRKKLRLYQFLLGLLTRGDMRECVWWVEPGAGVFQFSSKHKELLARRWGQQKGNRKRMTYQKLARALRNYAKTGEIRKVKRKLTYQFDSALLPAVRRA
Sequence of ELF1 (P32519 whole entry): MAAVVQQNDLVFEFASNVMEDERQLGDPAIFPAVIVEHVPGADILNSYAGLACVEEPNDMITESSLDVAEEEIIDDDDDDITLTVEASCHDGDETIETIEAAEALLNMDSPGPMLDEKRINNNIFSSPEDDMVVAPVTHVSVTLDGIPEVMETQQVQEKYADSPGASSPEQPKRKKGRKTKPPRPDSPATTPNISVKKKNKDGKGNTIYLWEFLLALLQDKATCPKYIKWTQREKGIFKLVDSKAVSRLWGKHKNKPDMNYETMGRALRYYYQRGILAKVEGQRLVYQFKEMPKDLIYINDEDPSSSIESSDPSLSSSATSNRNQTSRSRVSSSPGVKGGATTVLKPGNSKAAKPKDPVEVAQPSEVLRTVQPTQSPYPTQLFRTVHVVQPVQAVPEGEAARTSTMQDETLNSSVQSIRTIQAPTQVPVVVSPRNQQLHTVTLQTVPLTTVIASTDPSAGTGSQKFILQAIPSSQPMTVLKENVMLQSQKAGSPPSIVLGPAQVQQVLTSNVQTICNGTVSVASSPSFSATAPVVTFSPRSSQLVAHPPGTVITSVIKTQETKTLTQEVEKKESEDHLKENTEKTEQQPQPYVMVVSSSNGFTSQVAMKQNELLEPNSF
Sequence of ETV6 (P41212 whole entry): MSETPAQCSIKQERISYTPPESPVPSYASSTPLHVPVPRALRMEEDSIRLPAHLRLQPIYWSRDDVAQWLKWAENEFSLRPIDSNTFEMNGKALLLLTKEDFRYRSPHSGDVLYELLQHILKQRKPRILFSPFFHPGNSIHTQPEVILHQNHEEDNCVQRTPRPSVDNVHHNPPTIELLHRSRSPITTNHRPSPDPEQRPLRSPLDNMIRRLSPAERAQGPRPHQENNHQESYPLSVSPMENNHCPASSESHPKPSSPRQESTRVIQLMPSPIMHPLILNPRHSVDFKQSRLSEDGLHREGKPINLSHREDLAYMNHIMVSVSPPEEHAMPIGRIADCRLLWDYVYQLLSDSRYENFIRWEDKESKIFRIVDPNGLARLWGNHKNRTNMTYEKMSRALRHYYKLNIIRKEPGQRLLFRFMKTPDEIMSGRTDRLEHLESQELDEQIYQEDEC
Sequence of ELF4 (Q99607 whole entry): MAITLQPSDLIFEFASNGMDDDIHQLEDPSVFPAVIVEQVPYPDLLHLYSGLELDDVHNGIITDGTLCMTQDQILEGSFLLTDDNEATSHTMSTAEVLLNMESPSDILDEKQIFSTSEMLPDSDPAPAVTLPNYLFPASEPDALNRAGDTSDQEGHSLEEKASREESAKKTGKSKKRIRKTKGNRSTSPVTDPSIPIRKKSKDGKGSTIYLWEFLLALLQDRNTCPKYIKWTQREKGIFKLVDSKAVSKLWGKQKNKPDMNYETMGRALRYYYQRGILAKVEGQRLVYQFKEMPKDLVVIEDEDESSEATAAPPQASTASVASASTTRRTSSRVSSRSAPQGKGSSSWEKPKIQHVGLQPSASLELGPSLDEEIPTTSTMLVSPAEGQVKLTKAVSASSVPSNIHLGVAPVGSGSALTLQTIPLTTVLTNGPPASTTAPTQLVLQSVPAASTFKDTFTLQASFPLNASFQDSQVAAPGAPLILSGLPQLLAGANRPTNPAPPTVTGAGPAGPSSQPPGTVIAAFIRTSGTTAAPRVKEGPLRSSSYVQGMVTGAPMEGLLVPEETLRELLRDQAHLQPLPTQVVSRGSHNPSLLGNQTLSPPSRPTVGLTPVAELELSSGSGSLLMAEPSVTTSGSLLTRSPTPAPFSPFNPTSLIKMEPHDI
Sequence of ETV5 (P41161 whole entry): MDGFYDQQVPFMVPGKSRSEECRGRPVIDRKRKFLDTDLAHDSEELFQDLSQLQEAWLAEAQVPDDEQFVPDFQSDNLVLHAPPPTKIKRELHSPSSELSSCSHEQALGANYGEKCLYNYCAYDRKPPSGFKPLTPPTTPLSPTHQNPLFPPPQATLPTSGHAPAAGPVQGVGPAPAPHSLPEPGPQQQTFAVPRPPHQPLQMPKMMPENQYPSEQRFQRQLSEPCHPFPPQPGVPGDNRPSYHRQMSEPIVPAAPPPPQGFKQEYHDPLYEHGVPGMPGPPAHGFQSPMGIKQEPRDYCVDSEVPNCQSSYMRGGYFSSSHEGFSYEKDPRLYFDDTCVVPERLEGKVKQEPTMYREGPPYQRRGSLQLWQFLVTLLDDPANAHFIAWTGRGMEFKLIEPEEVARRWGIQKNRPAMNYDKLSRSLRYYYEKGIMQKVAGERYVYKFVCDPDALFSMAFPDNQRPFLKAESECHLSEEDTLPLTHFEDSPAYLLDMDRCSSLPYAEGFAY
Sequence of ETV1 (P50549 whole entry): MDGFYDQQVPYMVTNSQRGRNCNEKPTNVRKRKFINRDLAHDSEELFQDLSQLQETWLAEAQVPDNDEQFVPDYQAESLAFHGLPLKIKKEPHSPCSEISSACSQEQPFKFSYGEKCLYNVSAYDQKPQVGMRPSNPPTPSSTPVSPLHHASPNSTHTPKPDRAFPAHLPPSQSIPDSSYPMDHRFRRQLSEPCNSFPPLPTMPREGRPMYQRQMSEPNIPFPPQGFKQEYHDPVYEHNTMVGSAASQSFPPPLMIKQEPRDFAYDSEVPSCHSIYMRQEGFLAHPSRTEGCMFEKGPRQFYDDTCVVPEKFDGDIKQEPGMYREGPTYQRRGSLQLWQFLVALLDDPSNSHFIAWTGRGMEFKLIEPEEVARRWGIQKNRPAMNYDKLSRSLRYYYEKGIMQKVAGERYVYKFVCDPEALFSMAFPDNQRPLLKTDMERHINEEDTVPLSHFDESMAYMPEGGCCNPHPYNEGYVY

With ATTGGC, the binding signal is 1.23 fold enrichment (6-mer frequency, TF over GST control) with FLI1; 1.11 fold enrichment (6-mer frequency, TF over GST control) in the assay with ELK1; 1.09 fold enrichment (6-mer frequency, TF over GST control) with GABPA; 1.05 fold enrichment (6-mer frequency, TF over GST control) with ERG; 1.13 fold enrichment (6-mer frequency, TF over GST control) in the assay with ELF1; 1.15 fold enrichment (6-mer frequency, TF over GST control) with EHF. Also, the binding signal with SPI1 is 1.01 fold enrichment (6-mer frequency, TF over GST control); in the assay with SPIB, 1.13 fold enrichment (6-mer frequency, TF over GST control); with ELK3 it was 1.16 fold enrichment (6-mer frequency, TF over GST control); in the assay with FEV, 1.13 fold enrichment (6-mer frequency, TF over GST control); with ETV5 it was 1.07 fold enrichment (6-mer frequency, TF over GST control); in the assay with ELF4, 1.14 fold enrichment (6-mer frequency, TF over GST control). In addition, the binding signal with ETV1 is 1.11 fold enrichment (6-mer frequency, TF over GST control); in the assay with ERF, 1.15 fold enrichment (6-mer frequency, TF over GST control); with ETV3L it was 1.18 fold enrichment (6-mer frequency, TF over GST control); in the assay with ETS2, 1.18 fold enrichment (6-mer frequency, TF over GST control); with ELF5, 1.08 fold enrichment (6-mer frequency, TF over GST control); with ETV3, 1.09 fold enrichment (6-mer frequency, TF over GST control). Further, in the assay with ETV6, the binding signal was 1.13 fold enrichment (6-mer frequency, TF over GST control).
